Test results taken from the supplement of paper PMC4466140.

Legend:
Test in all cases: SPOT peptide array binding signal intensity (averaged, normalized) (arbitrary units (background-subtracted, floor 0; scale differs between SH3 domains)); higher = stronger binding of the SH3 domain to the peptide
[1] = biological target: AgAbp1
In short: (§1)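 GST-fused SH3 domains, from four yeast species, were produced in E. coli BL21(DE3) and captured on glutathione Sepharose. Membranes of cellulose carrying synthetic 15-mer peptides, in which cysteines had been replaced by serines, were exposed to each domain at 10 μg/ml overnight at 4°C in TBS-based blocking buffer. After anti-GST antibody, an HRP anti-mouse secondary and luminol, spots were imaged and quantified using Genespotter. Binding signal is normalized and background-subtracted spot intensity, averaged over replicates, in arbitrary units that differ between domains.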

[2] = biological target: AgBbc1
In short: as §1

[3] = biological target: AgBem1-D1
In short: as §1

[4] = biological target: AgBzz1-D1
In short: as §1

[5] = biological target: AgBzz1-D2
In short: as §1

[6] = biological target: AgCyk3
In short: as §1

[7] = biological target: AgFus1
In short: as §1

[8] = biological target: AgHof1
In short: as §1

[9] = biological target: AgHse1
In short: as §1

[10] = biological target: AgLsb1
In short: as §1

[11] = biological target: AgLsb4
In short: as §1

[12] = biological target: AgMyo5
In short: as §1

[13] = biological target: AgNbp2
In short: as §1

[14] = biological target: AgRvs167
In short: as §1

[15] = biological target: AgSho1
In short: as §1

[16] = biological target: AgSla1-D1-D2
In short: as §1

[17] = biological target: AgSla1-D3
In short: as §1

[18] = biological target: CaAbp1-D1
In short: as §1

[19] = biological target: CaAbp1-D2
In short: as §1

[20] = biological target: CaBbc1
In short: as §1

[21] = biological target: CaBem1-D1
In short: as §1

[22] = biological target: CaBzz1-D1
In short: as §1

[23] = biological target: CaBzz1-D2
In short: as §1

[24] = biological target: CaCyk3
In short: as §1

[25] = biological target: CaFus1
In short: as §1

[26] = biological target: CaHof1
In short: as §1

[27] = biological target: CaHse1
In short: as §1

[28] = biological target: CaLsb1
In short: as §1

[29] = biological target: CaLsb4
In short: as §1

[30] = biological target: CaMyo5
In short: as §1

[31] = biological target: CaNbp2
In short: as §1

[32] = biological target: CaRvs167
In short: as §1

[33] = biological target: CaRvs167-3
In short: as §1

[34] = biological target: CaSho1
In short: as §1

[35] = biological target: CaSla1-D1-D2
In short: as §1

[36] = biological target: CaSla1-D3
In short: as §1

[37] = biological target: ScAbp1
In short: as §1

[38] = biological target: ScBbc1
In short: as §1

[39] = biological target: ScBem1-D1
In short: as §1

[40] = biological target: ScBzz1-D1
In short: as §1

[41] = biological target: ScBzz1-D2
In short: as §1

[42] = biological target: ScCyk3
In short: as §1

[43] = biological target: ScFus1
In short: as §1

[44] = biological target: ScHof1
In short: as §1

[45] = biological target: ScHse1
In short: as §1

[46] = biological target: ScLsb1
In short: as §1

[47] = biological target: ScLsb2
In short: as §1

[48] = biological target: ScLsb3
In short: as §1

[49] = biological target: ScLsb4
In short: as §1

[50] = biological target: ScMyo3
In short: as §1

[51] = biological target: ScMyo5
In short: as §1

[52] = biological target: ScNbp2
In short: as §1

[53] = biological target: ScPex13
In short: as §1

[54] = biological target: ScRvs167
In short: as §1

[55] = biological target: ScSho1
In short: as §1

[56] = biological target: ScSla1-D1-D2
In short: as §1

[57] = biological target: ScSla1-D3
In short: as §1

[58] = biological target: SpAbp1-D1
In short: as §1

[59] = biological target: SpBbc1
In short: as §1

[60] = biological target: SpBzz1-D1
In short: as §1

[61] = biological target: SpBzz1-D2
In short: as §1

[62] = biological target: SpCyk3
In short: as §1

[63] = biological target: SpHof1
In short: as §1

[64] = biological target: SpHof1-2
In short: as §1

[65] = biological target: SpHof1-3
In short: as §1

[66] = biological target: SpHse1
In short: as §1

[67] = biological target: SpLsb1
In short: as §1

[68] = biological target: SpLsb4
In short: as §1

[69] = biological target: SpMyo1
In short: as §1

[70] = biological target: SpNbp2
In short: as §1

[71] = biological target: SpPex13
In short: as §1

[72] = biological target: SpRvs167
In short: as §1

[73] = biological target: SpSla1-D1-D2
In short: as §1

[74] = biological target: SpSla1-D3
In short: as §1

SNRRPVPRRPSQPLN
SPOT peptide array binding signal intensity [1]: 587 | SPOT peptide array binding signal intensity [2]: 790 | SPOT peptide array binding signal intensity [3]: 12 | SPOT peptide array binding signal intensity [4]: 157 | SPOT peptide array binding signal intensity [5]: 61.8 | SPOT peptide array binding signal intensity [6]: 7.5 | SPOT peptide array binding signal intensity [7]: 27 | SPOT peptide array binding signal intensity [8]: 9 | SPOT peptide array binding signal intensity [9]: 18.2 | SPOT peptide array binding signal intensity [10]: 23.5 | SPOT peptide array binding signal intensity [11]: 3680 | SPOT peptide array binding signal intensity [12]: 0.25 | SPOT peptide array binding signal intensity [13]: 1230 | SPOT peptide array binding signal intensity [14]: 64.1 | SPOT peptide array binding signal intensity [15]: 5.75 | SPOT peptide array binding signal intensity [16]: ≤ 0 | SPOT peptide array binding signal intensity [17]: 3 | SPOT peptide array binding signal intensity [18]: 328 | SPOT peptide array binding signal intensity [19]: 574 | SPOT peptide array binding signal intensity [20]: 1250 | SPOT peptide array binding signal intensity [21]: 135 | SPOT peptide array binding signal intensity [22]: 380 | SPOT peptide array binding signal intensity [23]: 153 | SPOT peptide array binding signal intensity [24]: 464 | SPOT peptide array binding signal intensity [25]: 111 | SPOT peptide array binding signal intensity [26]: ≤ 0 | SPOT peptide array binding signal intensity [27]: 20.5 | SPOT peptide array binding signal intensity [28]: 2 | SPOT peptide array binding signal intensity [29]: 4120 | SPOT peptide array binding signal intensity [30]: 2.75 | SPOT peptide array binding signal intensity [31]: 1960 | SPOT peptide array binding signal intensity [32]: 303 | SPOT peptide array binding signal intensity [33]: 3.5 | SPOT peptide array binding signal intensity [34]: ≤ 0 | SPOT peptide array binding signal intensity [35]: 1570 | SPOT peptide array binding signal intensity [36]: 14.2 | SPOT peptide array binding signal intensity [37]: 306 | SPOT peptide array binding signal intensity [38]: 478 | SPOT peptide array binding signal intensity [39]: 22 | SPOT peptide array binding signal intensity [40]: 11.5 | SPOT peptide array binding signal intensity [41]: 36.5 | SPOT peptide array binding signal intensity [42]: 17 | SPOT peptide array binding signal intensity [43]: 56.8 | SPOT peptide array binding signal intensity [44]: ≤ 0 | SPOT peptide array binding signal intensity [45]: 639 | SPOT peptide array binding signal intensity [46]: 425 | SPOT peptide array binding signal intensity [47]: 8.5 | SPOT peptide array binding signal intensity [48]: 6520 | SPOT peptide array binding signal intensity [49]: 1140 | SPOT peptide array binding signal intensity [50]: 4.75 | SPOT peptide array binding signal intensity [51]: 2.75 | SPOT peptide array binding signal intensity [52]: 2500 | SPOT peptide array binding signal intensity [53]: 377 | SPOT peptide array binding signal intensity [54]: 2630 | SPOT peptide array binding signal intensity [55]: 83 | SPOT peptide array binding signal intensity [56]: 2640 | SPOT peptide array binding signal intensity [57]: 66.1 | SPOT peptide array binding signal intensity [58]: 352 | SPOT peptide array binding signal intensity [59]: 472 | SPOT peptide array binding signal intensity [60]: 500 | SPOT peptide array binding signal intensity [61]: 0.75 | SPOT peptide array binding signal intensity [62]: 6 | SPOT peptide array binding signal intensity [63]: 245 | SPOT peptide array binding signal intensity [64]: 204 | SPOT peptide array binding signal intensity [65]: 302 | SPOT peptide array binding signal intensity [66]: 91.5 | SPOT peptide array binding signal intensity [67]: 96 | SPOT peptide array binding signal intensity [68]: 2870 | SPOT peptide array binding signal intensity [69]: 73.1 | SPOT peptide array binding signal intensity [70]: 21.5 | SPOT peptide array binding signal intensity [71]: 4 | SPOT peptide array binding signal intensity [72]: 1830 | SPOT peptide array binding signal intensity [73]: 21 | SPOT peptide array binding signal intensity [74]: 0.5
